Assay results from PubChem BioAssay (NCI).
About 79,000 compounds went through this panel and 15% of them were active in at least one assay; those are over-represented in the sample as a whole. Activity calls are given as the source filed them. No stated cut-off is given here; in the data, active means growth inhibition above about 70%; inactive means the rest.

Columns and labels:
[1] = NCI Yeast Anticancer Drug Screen. Data for the wt1 strain (AID 149);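 further: 0% = growth of vehicle-treated wt1 cultures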; conditions: S. cerevisiae wt1 strain (SPY 50644) growth inhibition, active compounds read high
Summary of the method: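 wt1 yeast, compound-treated; % growth inhibition vs vehicle control.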

[2] = NCI Yeast Anticancer Drug Screen. Data for the rad50EPP+ strain (AID 151);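 further: 0% = growth of vehicle-treated control cultures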; conditions: S. cerevisiae rad50 mutant strain, active compounds read high
Summary of the method: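 One strain with a rad50 alteration (rad50EPP+) was compound-treated, its growth then compared to that of vehicle controls.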

[3] = NCI Yeast Anticancer Drug Screen. Data for the mgt1 strain (AID 153); conditions: S. cerevisiae mgt1 mutant growth inhibition, active compounds read high
Summary of the method: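 After exposure of the mgt1 yeast mutant to compound, growth was measured and reported as inhibition compared with vehicle controls.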

[4] = NCI Yeast Anticancer Drug Screen. Data for the rad50 strain (AID 155);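 further: 0% = growth of vehicle-only cultures of the same strain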; conditions: S. cerevisiae rad50 strain growth inhibition, active compounds read high
Summary of the method: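 Genetically altered yeast (DNA repair pathway); compound treatment; growth inhibition vs vehicle ctrl.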

[5] = NCI Yeast Anticancer Drug Screen. Data for the mec2-1 strain (AID 157); conditions: S. cerevisiae mec2-1 strain, active compounds read high
Summary of the method: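 Test agents were screened against the mec2-1 yeast strain, with defined DNA repair or cell cycle alteration. Growth was scored as inhibition against vehicle-only controls.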

[6] = NCI Yeast Anticancer Drug Screen. Data for the CLN2oe strain (AID 163);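 further: 0% = growth of vehicle-only control cultures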; conditions: S. cerevisiae CLN2oe strain, active compounds read high
Summary of the method: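 Here, growth inhibition in a cell-cycle-altered yeast strain after compound exposure was quantified against vehicle control growth.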

[7] = NCI Yeast Anticancer Drug Screen. Data for the cln2 rad14 strain (AID 165);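 further: 0% = growth equal to vehicle treated cultures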; conditions: S. cerevisiae cln2 rad14 strain, active compounds read high
Summary of the method: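 Growth of compound-exposed yeast (cln2 rad14 genotype) measured and expressed as inhibition relative to vehicle.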

[8] = NCI Yeast Anticancer Drug Screen. Data for the bub3 strain (AID 167); conditions: S. cerevisiae bub3 mutant strain, active compounds read high
Summary of the method: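 Yeast carrying a defined mutation is treated with each compound, and growth is compared with that of vehicle-exposed cells to give inhibition.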

[9] = NCI Yeast Anticancer Drug Screen. Data for the wt2 strain (AID 169);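 further: 0% = growth of vehicle-treated yeast cultures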; conditions: S. cerevisiae wt2 strain growth inhibition, active compounds read high
Summary of the method: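 Genetically defined yeast strains from a DNA-repair/cell-cycle panel were used. Compound-exposed yeast growth was measured, and the inhibition was calculated relative to vehicle treatment.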

[10] = NCI Yeast Anticancer Drug Screen. Data for the mlh1 strain (AID 171);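 further: 0% = growth of vehicle-treated control cultures of the same strain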; conditions: S. cerevisiae mlh1 strain growth inhibition, active compounds read high
Summary of the method: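 Here the genetically defined yeast mutant is grown with each compound, and the extent to which its growth falls below that of vehicle-exposed cells is reported.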

[11] = NCI Yeast Anticancer Drug Screen. Data for the sgs1 strain (AID 173);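 further: 0% = growth of vehicle-only control cultures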; conditions: S. cerevisiae sgs1 mutant, active compounds read high
Summary of the method: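 Relative growth inhibition, referenced to vehicle, was determined in a yeast strain with a defined alteration affecting DNA damage repair or cell cycle control after compound exposure.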

[12] = NCI Yeast Anticancer Drug Screen. Data for the mlh1 rad18 strain (AID 175); conditions: S. cerevisiae mlh1 rad18 strain growth inhibition, active compounds read high
Summary of the method: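 In this whole-cell yeast screen, a strain with altered DNA damage repair is challenged with compound, and its growth is measured against matched vehicle-treated controls.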

[13] = NCI Yeast Anticancer Drug Screen. Data for the rad18 strain (AID 177); conditions: S. cerevisiae rad18 mutant growth inhibition, active compounds read high
Summary of the method: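 Screen uses a yeast strain with a defined lesion in DNA damage repair; compound effect is read as loss of growth compared to untreated vehicle cultures.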

[14] = NCI Yeast Anticancer Drug Screen. Data for the rad14 strain (AID 159);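 further: 0% = growth of vehicle-treated control cultures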; conditions: S. cerevisiae rad14 strain growth inhibition, active compounds read high
Summary of the method: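 Test compounds were applied to a repair-deficient yeast strain. Its growth was then compared with that of cultures given vehicle alone, and inhibition was expressed relative to those controls.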

[15] = at 5.0 µM (retest, dose inferred, filed as 0.5)
[16] = at 50.0 µM (retest, dose inferred, filed as 5.0)

Measured: growth inhibition

N=C(N)c1ccc(N=Nc2c(O)ccc3c2[nH]c2ccccc23)cc1
active: [1]; at 33.0 µM 95% | [1]; at 100.0 µM 97% | [2]; at 33.0 µM 87% | [2]; at 100.0 µM 95% | [3]; at 33.0 µM 95% | [3]; at 100.0 µM 95% | [4]; at 11.0 µM 91% | [4]; at 33.0 µM 95% | [4]; [16] 98% | [4]; at 50.0 µM 97.8% | [4]; at 100.0 µM 95% | [5]; at 33.0 µM 95% | [5]; [16] 96% | [5]; at 50.0 µM 98.2% | [5]; at 100.0 µM 97% | [6]; at 33.0 µM 93% | [6]; at 100.0 µM 94% | [7]; [16] 95% | [7]; at 50.0 µM 95.9% | [8]; at 11.0 µM 79% | [8]; at 33.0 µM 95% | [8]; [16] 97% | [8]; at 50.0 µM 98.2% | [8]; at 100.0 µM 93% | [9]; at 11.0 µM 84% | [9]; at 33.0 µM 95% | [9]; at 100.0 µM 97% | [10]; at 11.0 µM 71% | [10]; at 33.0 µM 92% | [10]; at 100.0 µM 96% | [11]; at 11.0 µM 92% | [11]; at 33.0 µM 96% | [11]; at 100.0 µM 96% | [12]; [16] 98% | [12]; at 50.0 µM 98.3% | [13]; at 11.0 µM 93% | [13]; at 33.0 µM 96% | [13]; at 100.0 µM 95%
inactive: [1]; at 1.2 µM -2% | [1]; at 3.7 µM -1% | [1]; at 11.0 µM 69% | [2]; at 1.2 µM 8% | [2]; at 3.7 µM 36% | [2]; at 11.0 µM 57% | [3]; at 1.2 µM -2% | [3]; at 3.7 µM 2% | [3]; at 11.0 µM 64% | [4]; at 1.2 µM -2% | [4]; at 3.7 µM 11% | [4]; [15] 57% | [5]; at 1.2 µM -3% | [5]; at 3.7 µM -1% | [5]; [15] 15% | [5]; at 11.0 µM 68% | [6]; at 1.2 µM -3% | [6]; at 3.7 µM 5% | [6]; at 11.0 µM 41% | [7]; [15] -24% | [8]; at 1.2 µM -4% | [8]; at 3.7 µM -3% | [8]; [15] 19% | [9]; at 1.2 µM -3% | [9]; at 3.7 µM 5% | [10]; at 1.2 µM 1% | [10]; at 3.7 µM 2% | [11]; at 1.2 µM 0% | [11]; at 3.7 µM 21% | [12]; [15] 24% | [13]; at 1.2 µM -10% | [13]; at 3.7 µM 11%

CCOC(=O)c1[nH]c2cccc3c2c1CC(Br)C3=O (stereo not given)
inactive: [1]; at 1.2 µM -23% | [1]; at 3.7 µM -5% | [1]; at 11.0 µM -3% | [1]; at 33.0 µM 19% | [1]; at 100.0 µM 60% | [2]; at 1.2 µM -31% | [2]; at 3.7 µM -1% | [2]; at 11.0 µM -12% | [2]; at 33.0 µM 34% | [2]; at 100.0 µM 62% | [3]; at 1.2 µM -33% | [3]; at 3.7 µM 0% | [3]; at 11.0 µM -4% | [3]; at 33.0 µM 67% | [4]; at 1.2 µM -15% | [4]; at 3.7 µM -34% | [4]; [15] 45% | [4]; at 11.0 µM -12% | [4]; at 33.0 µM 57% | [5]; at 1.2 µM -6% | [5]; at 3.7 µM 3% | [5]; [15] 46% | [5]; at 11.0 µM 14% | [14]; at 1.2 µM 0% | [14]; at 3.7 µM -8% | [14]; at 11.0 µM -9% | [14]; at 33.0 µM 4% | [14]; at 100.0 µM 58% | [6]; at 1.2 µM -48% | [6]; at 3.7 µM -44% | [6]; at 11.0 µM -69% | [6]; at 33.0 µM -39% | [6]; at 100.0 µM 67% | [7]; [15] 6% | [7]; [16] 60% | [7]; at 50.0 µM 50.6% | [8]; at 1.2 µM -46% | [8]; at 3.7 µM -39% | [8]; [15] 56% | [8]; at 11.0 µM -29% | [8]; at 33.0 µM 32% | [9]; at 1.2 µM -28% | [9]; at 3.7 µM 2% | [10]; at 1.2 µM -27% | [10]; at 3.7 µM -19% | [10]; at 11.0 µM -11% | [10]; at 33.0 µM 53% | [11]; at 1.2 µM -8% | [11]; at 3.7 µM 14% | [11]; at 11.0 µM 27% | [11]; at 33.0 µM 68% | [13]; at 1.2 µM -39% | [13]; at 3.7 µM -22% | [13]; at 11.0 µM 2%
active: [3]; at 100.0 µM 88% | [4]; [16] 92% | [4]; at 50.0 µM 89.8% | [4]; at 100.0 µM 76% | [5]; at 33.0 µM 80% | [5]; [16] 96% | [5]; at 50.0 µM 91.3% | [5]; at 100.0 µM 87% | [8]; [16] 93% | [8]; at 50.0 µM 76% | [8]; at 100.0 µM 78% | [9]; at 11.0 µM 81% | [9]; at 33.0 µM 97% | [9]; at 100.0 µM 97% | [10]; at 100.0 µM 83% | [11]; at 100.0 µM 80% | [12]; [15] 82% | [12]; [16] 96% | [12]; at 50.0 µM 89.4% | [13]; at 33.0 µM 74% | [13]; at 100.0 µM 89%
